According to PubChem BioAssay AID504534 (National Center for Advancing Translational Sciences (NCATS), 2011):
Results filed as inconclusive are left out. A number with no mark means an inactive call. Calls come from the whole dose curve; as a rule, active = well fitted curve in the direction sought with a large enough effect; inconclusive = small, poorly fitted or top-dose-only effect, or another doubt; inactive = no such curve, though single readings can be large or run the other way.

Experiment: Secondary Assay for Inhibitors of Human Cdc-like kinase 4 (Clk4): HEK-293 Cell Viability Assay;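 note: % of control where 0% means no effect; cytotoxic hits lower the ATP light signal so activity reflects loss of viability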
Details: HEK-293 viability, ATP luminescence (CellTiter-Glo), 24/48 h; series mostly up to 46.1 µM; activity change, negative = cytotoxicity: at the top concentration
Protocol: NIH Molecular Libraries Probe Production Centers Network [MLPCN] NIH Chemical Genomics Center [NCGC] MLPCN Grant: 1R03MH084827-01 Assay Submitter (PI): Tom Misteli NCGC Assay Overview: Cytotoxicity of the active compounds in the Clk4 screens was assessed using the CellTiter-Glo Luminescent Cell Viability Assay kit (Promega, USA) in the HEK-293 (ATCC) cell line. CellTiter-Glo measures the intracellular ATP present in metabolically active cells using Ultra-Glo as the luciferase to detect ATP levels. In brief, the luciferase in the buffer catalyzes the oxidation of luciferin to oxyluciferin and light which is dependent on ATP. […] Wells treated with various concentrations of cycloheximide (Sigma) and DMSO, and wells with media alone were used as positive and negative controls, respectively. […] [1] http://www.promega.com/tbs/tb288/tb288.pdf
NCGC Assay Protocol Summary: HEK-293 cells were grown in a flask up to 80% confluence. Cells were trypsinized, washed, and resuspended in MEM Eagle + 10% FBS + 1% pen-strep media at a concentration of 120 cells/uL. Five uL/well of cell solution was dispensed into a 1536-well assay plates (Greiner, solid white medium-binding plates) with Aurora Discovery BioRAPTR Flying Reagent Dispenser (FRD; Beckton-Dickenson). Cells were pre-incubated at 37 degree Celsius, 5% CO2 for four hours. Compound and control solutions (23nL) were then transferred to the assay plate using the Kalypsys 1536-pin tool. Assay plates were re- incubated at 37 degree Celsius, 5% CO2. After 24 or 48 hours, five uL of CellTiter Glo detection reagent was added. Luminescence signal was read with Perkin Elmer ViewLux plate reader after 30 min room temperature incubation.

SMILES | activity change, negative = cytotoxicity [%]
c1nc(N2CCNCC2)c2cc(-c3ccc4c(c3)OCO4)ccc2n1 | -12.9
Cc1cccc(CNc2ncnc3ccc(-c4ccccc4Cl)cc23)c1 | -18.8
Cc1nc(C)c(-c2ccc3ncnc(NCCc4cnc[nH]4)c3c2)s1 | 0.818
COc1cccc(-c2ccc3ncnc(NCc4ccc5c(c4)OCO5)c3c2)c1 | 7.41
Cc1ccc(CNc2ncnc3ccc(-c4ccc(C(=O)O)o4)cc23)o1 | -11.4
CCN(Cc1sccc1C)c1ncnc2ccc(-c3ccc4c(c3)OCO4)cc12 | -27.4
Cc1nc(C(C)N(C)c2ncnc3ccc(-c4ccc5c(c4)OCO5)cc23)cs1 (stereo not given) | -12.7
CCOC(=O)c1ccc(-c2ccc3ncnc(NCc4cccs4)c3c2)o1 | -2.15
CN(CC(=O)O)c1ncnc2ccc(-c3ccc4c(c3)OCO4)cc12 | -7.63
Cc1nc(CNc2ncnc3ccc(-c4sc(C)nc4C)cc23)cs1 | -20
c1nc(OCc2cnc[nH]2)c2cc(-c3ccc4c(c3)OCO4)ccc2n1 | 5.34
c1nc(NCC2CCCCC2)c2cc(-c3ccc4c(c3)OCO4)ccc2n1 | -14.3
Cc1csc(CNc2ncnc3ccc(-c4ccc5c(c4)OCCO5)cc23)c1 | -15.6
Cc1nc(CCNc2ncnc3ccc(-c4ccc5c(c4)OCO5)cc23)cs1 | -12.5
c1csc(CNc2ncnc3ccc(-c4ccc5c(c4)OCO5)cc23)n1 | -13.1
Cc1csc(CNc2ncnc3ccc(-c4ccc(C(C)O)o4)cc23)n1 (stereo not given) | 1.29
c1nc(N2CCOCC2)c2cc(-c3ccc4c(c3)OCO4)ccc2n1 | -4.64
Fc1c(-c2ccc3ncnc(NCc4cccs4)c3c2)ccc2c1OCO2 | -2.4
Cn1cncc1CNc1ncnc2ccc(-c3ccc4c(c3)OCO4)cc12 | -1.99
Cc1cccc(-c2ccc3ncnc(NCc4cc(C)cs4)c3c2)c1 | -15.7

SMILES | activity change, negative = cytotoxicity [%]
CC(O)c1ccc(-c2ccc3ncnc(NCCc4cnc[nH]4)c3c2)o1 (stereo not given) | -4.9
CN1CCCC1CCNc1ncnc2ccc(-c3ccc4c(c3)OCO4)cc12 (stereo not given) | -13.2
CCCNc1ncnc2ccc(-c3ccc4c(c3)OCO4)cc12 | 4.07
Fc1cccc(CNc2ncnc3ccc(-c4cccc(Cl)c4)cc23)c1 | -12.4
O=C(O)c1ccc(-c2ccc3ncnc(NCc4nccs4)c3c2)o1 | 10.5
Cc1ccc(CNc2ncnc3ccc(-c4ccoc4C)cc23)o1 | -14.1
c1nc(NCC2CCCC2)c2cc(-c3ccc4c(c3)OCO4)ccc2n1 | 1.59
CCN(Cc1cccs1)c1ncnc2ccc(-c3ccc4c(c3)OCO4)cc12 | -18.8
c1nc(NCC2CCCO2)c2ccc(-c3ccc4c(c3)OCO4)cc2n1 (stereo not given) | -17.5
Cc1nc(CNc2ncnc3ccc(-c4ccoc4)cc23)cs1 | 2.4
c1nc(NCc2ccc3c(c2)OCO3)c2cc(-c3ccoc3)ccc2n1 | -9.32
CCNC(=O)c1ccc(-c2ccc3ncnc(NCc4ccc(C)o4)c3c2)o1 | -9.43
c1nc(N2CCC(N3CCCC3)CC2)c2cc(-c3ccc4c(c3)OCO4)ccc2n1 | -6.56
CCNC(=O)c1ccc(-c2ccc3ncnc(NCCc4cnc[nH]4)c3c2)o1 | 0.0342
c1cncc(CNc2ncnc3ccc(-c4ccoc4)cc23)c1 | -11.3
CS(=O)(=O)CCNCc1ccc(-c2ccc3ncnc(Nc4ccc(OCc5cccc(F)c5)c(Cl)c4)c3c2)o1 | 4.65
CCOC(=O)c1ccoc1-c1ccc2ncnc(NCc3csc(C)n3)c2c1 | -12.9
c1csc(CNc2ncnc3cc(-c4ccc5c(c4)OCO5)ccc23)c1 | -10.7
Cc1ccc(CN(C)c2ncnc3ccc(-c4ccc(CO)n4C)cc23)o1 | -21.2
COc1cccc(Nc2ncc3ncc(=O)n(C)c3n2)c1 | -7.13
